From PubChem BioAssay (NCATS)
Inconclusive results are not listed. Unmarked numbers belong to inactive results. Active and inactive are the calls of the source. Calls come from the whole dose curve; as a rule, active = well fitted inhibition curve with a large enough effect; inconclusive = small, poorly fitted or top-dose-only effect; inactive = flat fitted curve, though single readings scatter.

system: Zika virus NS2B-NS3 protease; experiment: Primary screen GU AMC qHTS for Zika virus inhibitors (AID 1347154); details: Zika NS2B-NS3 unlinked protease, AMC fluorogenic substrate; series mostly up to 54.1 µM; activity change, negative = inhibition: at the top concentration; note: nearly all actives have a fitted effect of over 70% in size;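 for activity change, negative = inhibition: 0% = no-inhibitor control and -100% = no-enzyme control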
How it was run: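 Fluorogenic AMC-substrate cleavage by noncovalent NS2B-NS3 protease complex (25 nM, pH 8.0 Tris buffer with Tween 20) followed for 15 minutes at room temperature (~20% conversion). Percent inhibition from ex340/em450 signal change, fitted by 4-parameter Hill equation.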
Potency is the fitted concentration of half-maximal effect.

Structure (SMILES) | Potency | activity change, negative = inhibition [%]
Cc1cc(OCCCc2c(C(=O)O)n(Cc3cccnc3)c3c(-c4c(COc5ccc(N6CCN([S+](C)(=O)[O-])CC6)cc5)nn(C)c4C)cccc23)cc(C)c1Cl | 21.5 µM (active) | –
CCOC(=O)C1=C(N)Oc2ccc(Br)cc2C1C(C#N)C(=O)OCC (stereo not given) | inactive | –
COc1cc(Nc2ncc(F)c(Nc3ccc4c(n3)NC(=O)C(C)(C)O4)n2)cc(OC)c1OC | – | 14.7
O=c1cc(-c2ccc(O)cc2)oc2cc(O)cc(O)c12 | inactive | –
Cc1cccc(C)c1OCC(C)N (stereo not given) | inactive | –
CCCCCN(C)CCC(O)(P(=O)(O)O)P(=O)(O)O | – | 6.5
CC(C)NCC(O)COc1cccc2[nH]ccc12 (stereo not given) | – | -9.66
COC(=O)[C@@H]1[C@H]2C[C@H]3c4[nH]c5ccccc5c4CCN3C[C@@H]2CC[C@@H]1O | – | -7.77
COc1ncc(-c2ccc3nccc(-c4ccnnc4)c3c2)cc1NS(=O)(=O)c1ccc(F)cc1F | – | -2.02
O=C(NCCN1CCOCC1)c1ccc(Cl)cc1 | – | 2.65
O=C(O)CCc1nc(-c2ccccc2)c(-c2ccccc2)o1 | – | -3.53
C[N+](C)(C)CCCCCC[N+](C)(C)C | – | 0.28
O=C1NC(=O)C(c2ccccc2)(c2ccccc2)N1 | – | -5.32
CCN(CC)CCOC(=O)c1ccc(N)cc1 | – | -2.51
COc1cccc(-c2cc(=O)c3ccccc3o2)c1N | inactive | –
CC[C@]1(O)C[C@@H]2CN(CCc3c([nH]c4ccccc34)[C@@](C(=O)OC)(c3cc4c(cc3OC)N(C)[C@H]3[C@@](O)(C(=O)OC)[C@H](OC(C)=O)[C@]5(CC)C=CCN6CC[C@]43[C@@H]65)C2)C1 | inactive | –
CCCCC1C(=O)N(c2ccccc2)N(c2ccccc2)C1=O | – | -3.38
CCN(CC)C(=O)c1ccc(O)c(OC)c1 | – | -2.81
CC(C)(C)c1ccc(C(O)CCCN2CCC(C(O)(c3ccccc3)c3ccccc3)CC2)cc1 (stereo not given) | – | -12.1
NCCS | – | 2.02
NC(N)=Nc1nc(CSCC/C(N)=N/S(N)(=O)=O)cs1 | – | 2.83
NC(=O)c1ccc2nc(-c3ccc(Oc4ccc(Cl)cc4)cc3)[nH]c2c1 | 24.1 µM (active) | –
CCn1cc(C(=O)O)c(=O)c2ccc(C)nc21 | inactive | –
CC(=O)c1ccc(S(=O)(=O)NC(=O)NC2CCCCC2)cc1 | – | -4.56
O=C1NCC2(CCN(CCc3ccccc3)CC2)O1 | – | -2.36
